NR2F2 inh = NR2F2 (human) inhibition, primary screen | P24468 | HEK293T NGFI-A luciferase reporter, luminescence | inhibition, % at 8.6 µM | 370,000 tested, 0.7% active;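 active means inhibition above a per-plate cutoff, mean inhibition of test wells between control levels plus 3 SD, cut at about 38% in these data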;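 further: cells cotransfected with COUP-TFII expression vector driving the NGFI-A reporter; 0% = median of COUP-TF2 test wells and 100% = reporter-only cells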
SRC3 inh = human NCOA3 inhibition | Q9Y6Q9 | HEK293 GAL4-SRC3 luciferase reporter, luminescence | inhibition, % at 3.6 µM | 360,000 tested, 0.17% active | AID 588352;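 active means inhibition above a per-campaign cutoff, the mean of all compounds plus 3 SD, cut at about 60% in these data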;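 further: 0% = DMSO-treated cells and 100% = gossypol-treated cells at 36 µM; higher means less SRC3-driven luciferase light from the GAL4 reporter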
SRC2 inh = human SRC2 (NCOA2) inhibition; 370,000 tested, 0.17% active; Q15596; inhibition, % at 9 µM; AID 651957; HEK293 GAL4-SRC2 luciferase reporter, luminescence;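 active means inhibition above the mean inhibition of all tested compounds plus 3 SD, set per campaign, cut at about 52% in these data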;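 further: 0% = DMSO treated cells and 100% = cells given Gossypol at 36 µM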
NR5A2 inv ag = NR5A2 inverse agonism in reporter assay | O00482 | HEK293T StAR-luciferase reporter, LRH-1 transfected, 24 h | inhibition, % at 3.6 µM | 360,000 tested, 0.13% active | AID 602396;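 active means inhibition above the mean inhibition of all tested compounds plus 3 SD, cut at about 73% in these data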;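 further: 0% = DMSO wells and 100% = reporter-only cells lacking LRH-1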
Gli-Sufu antag = blocks Gli-Sufu signaling in a luciferase reporter; 340,000 tested, 0.74% active; inhibition, % at 5 µM; Sufu-KO-LIGHT fibroblasts, Gli luciferase reporter luminescence;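 active means inhibition above about 55%, limit read from the data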;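 further: 0% = DMSO-treated cells and 100% = wells with medium but no cells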
NCOA1 inh = inhibitors of human steroid receptor coactivator 1 (SRC1); Q15788; HEK293 GAL4-SRC1 luciferase reporter, luminescence; inhibition, % at 3.6 µM; 360,000 tested, 0.12% active;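 active means inhibition above the campaign mean plus 3 SD, with each screening campaign given its own cutoff, cut at about 60% in these data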;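 further: 0% = DMSO treated cells and 100% = gossypol at 36 µM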
Gli-Sufu confirm = Gli-SUFU antagonism confirmation, single concentration | inhibition, % at 5 µM | Sufu-KO-LIGHT cells, Gli luciferase reporter, luminescence | shares compounds with Gli-Sufu antag | 2,500 tested, 40% active | AID 602428;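 active means mean inhibition at 5 µM reaching about 45%, limit read from the data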;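 further: plate controls were DMSO-treated cells for no effect and wells lacking cells for full effect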
Gli cytotox = cytotoxic in Gli-SUFU antagonist counter-screen. shares compounds with Gli-Sufu antag. Sufu-KO-LIGHT cells cytotoxicity, ATP luminescence. cytotoxicity, % at 5 µM. 2,500 tested, 32% active;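 active means mean cytotoxicity at 5 µM above about 25%, limit read from the data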;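 further: cells exposed to compound overnight for roughly 16 to 18 hours; plate controls were DMSO wells with cells for no effect and medium without cells for full effect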
Wnt3a counter = counter-screen for Gli-SUFU antagonists: Wnt3a reporter inhibition | shares compounds with Gli-Sufu antag | Wnt-LIGHT cells, Wnt3a-driven luciferase reporter, luminescence | inhibition, % at 6.25 µM | 2,500 tested, 20% active;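 active means mean inhibition above about 25%, limit read from the data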
* = called active by the depositor; / = no result given. Hits are enriched below; roughly 1.3% of the tested compounds scored in any of these assays.

SMILES | NR2F2 inh | SRC3 inh | SRC2 inh | NR5A2 inv ag | Gli-Sufu antag | NCOA1 inh | Gli-Sufu confirm | Gli cytotox | Wnt3a counter
COc1cc(C(=O)O/N=C(\N)c2ccccn2)cc(OC)c1OC | -7 | -4 | -6 | -13 | 4 | -8 | / | / | /
Cc1ccc(-c2nnc(SCC(=O)Nc3ccc4c(c3)OCCO4)n2-c2ccc(C)cc2)cc1 | 4 | / | 16 | / | / | / | / | / | /
Cc1cc(C(=O)Nc2cnc3ccccc3c2)ccc1[N+](=O)[O-] | -43 | -81 | -43 | -183 | -63 | -84 | / | / | /
O=C(Nc1ccc(S(=O)(=O)N2CCCCC2)cc1)c1ccncc1 | 7 | 11 | 19 | 6 | 20 | -8 | / | / | /
O=C(CSc1nc(C2CC2)nc2c1cnn2-c1ccccc1)Nc1c[nH]c(=O)[nH]c1=O | 10 | 6 | 13 | 2 | 99* | -42 | 30 | 2 | 17
CN(C)S(=O)(=O)N1CCC(Oc2ccc(C(=O)NC3CCCCC3)cc2)CC1 | -10 | 5 | -10 | 15 | 4 | 1 | / | / | /
Cc1cc2cc(CN(Cc3ccco3)S(=O)(=O)c3c(C)ccc4nsnc34)c(=O)[nH]c2cc1C | -11 | 27 | 5 | 10 | 0 | 3 | / | / | /
Cc1cc(C)c(C#N)c(SCC(=O)c2ccccc2)n1 | 8 | -39 | 5 | 16 | 6 | -25 | / | / | /
Nc1nc(=O)n(C2CC(O)C(CO)O2)cc1F (stereo not drawn) | -41 | 61 | 10 | -27 | 66* | 60 | 47* | 17 | 45*
COc1ccc(OCC(O)Cn2c(=N)n(Cc3ccccc3)c3ccccc32)cc1 (stereo not drawn) | 1 | 11 | -5 | 15 | 52 | -1 | 33 | 31* | -14
CCCCCN1CCCCC(NC(=O)c2cccc(C(F)(F)F)c2)C1=O (stereo not drawn) | 2 | / | 0 | / | / | / | / | / | /
CCc1cccc(NC(=O)C2CCCN2S(=O)(=O)c2cccc3cccnc23)c1 (stereo not drawn) | 19 | -1 | 0 | 6 | 52 | 7 | 2 | -4 | -15
FC(F)(F)c1nc(-c2cccs2)ncc1-c1nnnn1-c1ccc(Cl)cc1 | 4 | 18 | 9 | 4 | 58* | 6 | 58* | 39* | 1
CCOC(=O)c1ccc2c(c1)n(CCO)c(C)[n+]2CC | -2 | 3 | -17 | 16 | -1 | -8 | / | / | /
O=S1(=O)c2c(NCc3ccco3)cccc2Oc2ccccc2CN1Cc1cn(Cc2ccc(Cl)cc2)nn1 | -3 | / | -27 | / | / | / | / | / | /
O=C(O)C1C2C=CC(C2)C1C(=O)Nc1ccc2c(c1)OCCO2 (stereo not drawn) | / | 50 | / | 25 | 60* | 59 | 16 | 20 | 54*
O=C(CN1C(=O)c2ccccc2C1=O)Nc1ccccc1C(=O)NC1CCCCCC1 | -5 | -10 | 18 | -20 | 99* | 2 | 15 | 10 | 2
O=C(Cc1ccccc1)NC1CCCCN(Cc2cccc(Cl)c2)C1=O (stereo not drawn) | -2 | / | -8 | / | / | / | / | / | /
CN1CCN(c2ccc3c(c2)Oc2ccccc2CN(Cc2cn(Cc4ccc(C(F)(F)F)cc4)nn2)S3(=O)=O)CC1 | 1 | / | -11 | / | / | / | / | / | /
CCOC(=O)C1=C(C)N(c2ccccc2)C(=O)C1 | -6 | -19 | 16 | 1 | 76* | -11 | 24 | 11 | 6
COc1ccc(-c2nn(-c3ccccc3)cc2/C=N/NC(=O)c2ccc(Br)o2)cc1 | -8 | -41 | -30 | -71 | 52 | -57 | 63* | 23 | -28
O=C(CCl)N=c1sccn1Cc1cccc2ccccc12 | -5 | 16 | 26 | 37 | 96* | -10 | 33 | 15 | -18
COc1ccc(-n2c(SCC(=O)NN=Cc3c(O)ccc4ccccc34)nnc2-c2ccc(C(C)(C)C)cc2)cc1 | -8 | / | 42 | / | / | / | / | / | /
COCCn1c(C)cc(C2=NNC(=Nc3ccc(Cl)cc3Cl)SC2)c1C | -5 | 4 | 11 | 12 | -3 | -8 | / | / | /
Cc1ccc(CNC(=O)c2ccc3c(=O)c(O)c(-c4ccc(C)cc4)[nH]c3c2)cc1 | 5 | 51 | -2 | 1 | 66* | -15 | 63* | 12 | 70*
SMILES | NR2F2 inh | SRC3 inh | SRC2 inh | NR5A2 inv ag | Gli-Sufu antag | NCOA1 inh | Gli-Sufu confirm | Gli cytotox | Wnt3a counter
C[C@H]1COc2cccc(N3CCSCC3)c2S(=O)(=O)N1C | -20 | / | 0 | / | / | / | / | / | /
COc1ccc2nc(-c3ccccn3)[nH]c2c1 | -45 | -87 | -40 | -138 | -62 | -87 | / | / | /
COC(=O)C1=C(C)N(Cc2ccccc2C(F)(F)F)C(=NCc2cc(OC)c(OC)c(OC)c2)NC1c1ccccc1C(F)(F)F (stereo not drawn) | 4 | / | -5 | / | / | / | / | / | /
O=C1C[C@@H](O)[C@H](O)c2cccc(O)c21 | 14 | / | -64 | / | / | / | / | / | /
COC(=O)[C@@]12CCCCN1[C@H](c1ccc(-c3ccccc3)cc1)[C@@H]1C(=O)N(C)C(=O)[C@@H]12 | -8 | -32 | 17 | -9 | 83* | -2 | 26 | 1 | 25*
C(=C\c1ccc2ccccc2n1)/c1ccccc1 | -22 | -35 | 21 | -74 | -81 | -83 | / | / | /
Nc1nc(Cl)cc(N2CCC(c3cc(-c4ccc(Cl)cc4)n[nH]3)CC2)n1 | 14 | 25 | 10 | -32 | 74* | 21 | 78* | 19 | 68*
OCCN1CCCC12CCC(c1ccccc1)CC2 (stereo not drawn) | -7 | / | 18 | / | / | / | / | / | /
S=C(NCc1ccc(Cl)cc1)Nc1ccccc1 | -3 | 10 | 6 | 0 | 26 | -8 | / | / | /
CC1(C)CC(=O)N(c2ccc(Cl)cc2Cl)C(=O)C1 | 7 | -1 | -31 | -7 | 68* | 13 | 7 | 4 | -12
C=C(C)CSc1nnc([C@@H](NC(=O)OC(C)(C)C)C(C)CC)o1 (stereo partly drawn) | 6 | 9 | 0 | 3 | 94* | 0 | 20 | 13 | -31
COc1ccc(-n2nc3c(N4CCC(C(=O)NC5CCCCC5)CC4)nnc(C)c3c2C)cc1 | / | 5 | / | -3 | 91* | -24 | 24 | 17 | -92
Cc1ccccc1N1CCN(S(=O)(=O)c2ccc3c(c2)n(C)c(=O)c(=O)n3C)CC1 | -4 | / | -3 | / | / | / | / | / | /
Cn1cccc1C(=O)N1CCN(S(=O)(=O)c2ccc([N+](=O)[O-])cc2)CC1 | -19 | / | 11 | / | / | / | / | / | /
COc1ccc(-c2nc(CN3CCN(c4ccccc4OC)CC3)c(C)o2)cc1 | -5 | 12 | 0 | -4 | 43 | 2 | / | / | /
CN(C)CCCN1C(=O)C2CCc3[nH]c4ccccc4c3C2C1=O (stereo not drawn) | 24 | -7 | 4 | 3 | 51 | -7 | 13 | 5 | -7
O=C(Nc1cccc(S(=O)(=O)N2CCCCC2)c1)c1ccc(Cl)nc1 | 29 | 9 | 5 | 13 | 5 | 12 | / | / | /
